# In PubChem BioAssay (NCATS):
# Results filed as inconclusive are left out.
# Experiment: qHTS Assay for Lipid Storage Modulators (AID 1519)
# Settings: Drosophila S3 cells, BODIPY lipid droplet/cell ratio, laser cytometry; measured here: cell count channel max response; cells loaded with oleic acid
# Outline: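 Cells seeded at 5,000 per well were treated with compounds over a concentration series and loaded with oleic acid (400 uM, as added). Lipid droplet fluorescence (488 nm excitation, 500-530 nm channel) was read by laser-scanning cytometry and normalized to 20 uM Triacsin C.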
row,Compound,max response
1,Cc1ccccc1-c1nccc(NCc2cccs2)n1,-2.46%
2,CN1CCN(c2ncc3nc(-c4ccc(F)cc4)c(=O)n(Cc4cccs4)c3n2)CC1,8.36%
3,COc1ccc(-c2nc3cnc(N4CCN(C)CC4)nc3n(Cc3cccs3)c2=O)cc1,17.6%
4,FC(F)(F)c1ccccc1-c1nc(NCCN2CCOCC2)c2ccccc2n1,18.8%
5,COc1ccc(-c2nc3cnc(Oc4cccc(Cl)c4)nc3n(C3CC3)c2=O)cc1,-15.3%
6,N#CCCn1c(=O)c(-c2ccc(F)cc2)nc2cnc(N3CCOCC3)nc21,20.8%
7,Cn1c(=O)c(-c2cccs2)nc2cnc(N3CCNCC3)nc21,15.4%
8,CS(=O)(=O)Nc1cccc(-c2ccc3ncnc(NC4CC4)c3c2)c1,-8.29%
9,CN1CCN(c2ncc3nc(CCc4ccccc4)c(=O)n(C4CC4)c3n2)CC1,15.9%
10,COCCn1c(=O)cnc2cnc(Nc3ccccc3)nc21,-2.6%
11,Cc1ccccc1-c1ccc2ncnc(NC3CC3)c2c1,4.35%
12,c1cncc(CNc2ncncc2-c2cccnc2)c1,25.3%
13,Clc1ccccc1-c1nccc(NCc2cccs2)n1,8.1%
14,O=c1c(-c2ccc(F)cc2)nc2cnc(Oc3ccccc3)nc2n1Cc1cccs1,-6.12%
15,FC(F)(F)c1ccccc1-c1nc(NCc2cccs2)c2ccccc2n1,10.4%
16,COc1ccc(Oc2ncc3nc(-c4cn(C)c5ccccc45)c(=O)n(C4CC4)c3n2)cc1,3.6%
17,COc1ccc(-n2c(=O)c(-c3ccc(F)cc3)nc3cnc(N4CCOCC4)nc32)cc1,3.3%
18,CC(=O)NCCNc1ncnc2ccc(-c3ccoc3)cc12,-0.704%
